Source: PubChem BioAssay (several laboratories)
MITF act: activators of MITF-driven TRPM1 promoter reporter, primary screen, cell-based, SK-MEL-5, luciferase, single point; SK-MEL-5 TRPM1-promoter luciferase, 24 h; % of positive control, neutral wells = 0; activation, % at 12.5 µM; 300,000 compounds, 0.75% hits; AID 588334, 2011;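 active = mean activation of at least 80% with every replicate also reaching 80%; inconclusive = mean reaches 80% but some replicate falls short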;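 note: 0% = neutral control wells and 100% = parthenolide positive control wells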
GAA850 FXN act: FXN promoter activators, primary screen, cell-based, luciferase luminescence, HEK293 lucGAA850; HEK293 lucGAA850 FXN promoter luciferase reporter, 24 h; percent of 10 µM SAHA response; activation, % at 6 µM; 360,000 compounds, 0.56% hits; AID 540364, 2011;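 active = activation above the average of all compounds screened plus 3 SD, cutoff fixed separately per campaign, cut at about 7.5% in these data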;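 note: 0% = DMSO wells and 100% = 10 µM SAHA wells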
Wnt bcat act: Wnt/beta-catenin pathway activators, primary screen, cell-based, plate reader, single point | Wnt/beta-catenin reporter cell assay, activator | activation, % at 9.35 µM | 300,000 compounds, 1.2% hits | AID 743398, 2014; in the data active = activation above about 30%, passing the limit was not always enough; inconclusive = no clear call, values can overlap the other calls;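 note: 0% = neutral control wells and 100% = positive control wells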
esBAF inh: Bmi1 luciferase reporter increase in mESCs, primary screen, esBAF inhibitor project, mouse ES cells, Bmi1 luciferase knock-in, single point; 24 h; 100% = twice the neutral-well signal; reporter increase, % at 12.5 µM; 350,000 compounds, 2% hits; AID 602393, 2012; in the data active = activation above about 40%; inconclusive = no clear call, values can overlap the other calls;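 note: 0% = median of the plate's neutral control wells and 100% = double that signal; a rise in the Bmi1 reporter signal indicates esBAF inhibition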
Starred values were filed as active, the others as inactive; ? = inconclusive; . = no result given; ! = a repeat was not active. Hits are enriched below; roughly 2.8% of the tested compounds scored in any of these assays.

SMILES	MITF act	GAA850 FXN act	Wnt bcat act	esBAF inh
CC(=O)c1ccc(N(C(=O)Cc2c[nH]c3ccccc23)C(C(=O)NC2CCCCC2)c2cccs2)cc1 (centres undefined)	.	-4.8	.	?
O=C(CSc1nnc(-c2ccco2)o1)NC1CCCCC1	.	-3.7	-4.7	1.6
COc1ccc(NC(=O)N(C)C[C@@H]2Oc3ncc(C#CCC(C)C)cc3C(=O)N([C@H](C)CO)C[C@H]2C)cc1	.	.	.	-0.8
CC(C)C(=O)Nc1ccc2nn(-c3ccc(F)cc3)nc2c1	.	3.4	.	2.4
CCCOc1ccc(C(=O)Nc2ccc(C)cc2[N+](=O)[O-])cc1	60.0	2.0	.	24.4
Cc1ccc(/C(N)=N/OC(=O)c2cccs2)cc1	16.6	2.9	53.9*	-4.3
O=C(CCN1CCC(c2ccccc2)C1)c1cccs1 (centres undefined)	3.5	-1.0	6.2	.
C[C@H](CO)N1C[C@H](C)[C@H](CN(C)S(=O)(=O)c2ccccc2)OCCCC[C@H](C)Oc2ccc(NS(=O)(=O)c3ccc(Cl)cc3)cc2C1=O	.	.	.	4.2
O=C(Cc1ccc(Br)cc1)N1CCN(c2ccccc2O)CC1	60.6	1.6	10.7	50.1*
COC(=O)C1C(=O)c2c([nH]c(C(=O)OC3CCCC3C)c2C)CC1C (centres undefined)	98.7*	3.7	26.3	73.5*
CCc1ccc(N2C(=O)Cc3c2nc(N)c(C#N)c3N)cc1	29.2	3.6	14.8	53.3*
COc1ccccc1N1CCN(/N=C/c2cccc(Cl)c2)CC1	.	3.8	42.1*	99.7*
CS(=O)(=O)NCCSc1nnnn1-c1ccccc1	-0.8	0.0	.	.
CC(C)Oc1cc(F)ccc1-c1cc(C(=O)NC2CCCCC2)[nH]n1	.	0.8	-3.8	-4.3
C[C@H](CO)N1C[C@H](C)[C@@H](CN(C)Cc2cccnc2)Oc2ncc(C#CC3CCCCC3)cc2C1=O	.	.	.	1.1
Cc1ccc(-n2ncc3c(=O)n(CC(N)=O)cnc32)cc1C	28.3	1.3	1.9	11.1
Cc1nc(SCc2ccc(OCCC(C)C)cc2)n[nH]1	15.5	5.4	16.2	45.1*
CC(C)n1nnnc1SCC(=O)c1ccc2c(c1)OCCO2	77.3	1.3	29.5	46.7*
Cc1cccc(S(=O)(=O)N2C[C@@H](O)COC[C@H]3O[C@@H](CC(=O)N4CCN(C)CC4)CC[C@@H]32)c1	.	.	.	-5.7
CCOC(=O)c1ccc2ncc(-c3ccccc3)nc2c1	110.8*	6.1	11.9	.
CSc1ccc(/C=C/C(=O)c2ccc(O)cc2)cc1	93.9*	1.6	.	.
Cc1ccc(-c2cnc3ccccc3n2)cc1C	-15.9	3.9	40.2*	-32.7
COc1ccc(-c2cc(C(=O)Nc3ccccc3F)on2)cc1	95.0*	0.0	11.1	.
COc1ccc(NC(=O)CCCC(=O)c2ccccc2)cc1OC	.	0.3	4.8	0.8
COc1cccc(C(=O)Nc2ccc3c(c2)C(=O)N(C)C[C@H](OC)[C@@H](C)CN(CC2CC2)[C@@H](C)CO3)c1	.	.	.	5.2
SMILES	MITF act	GAA850 FXN act	Wnt bcat act	esBAF inh
Cc1cc(C(=O)CSc2n[nH]c(N)n2)c(C)n1-c1cc(F)ccc1F	36.4	3.2	13.7	50.5*
COc1cccc(NC(=O)C(=O)NCC2CCCN2S(=O)(=O)c2ccccc2)c1 (centres undefined)	157.8*	4.3	43.4*	78.8*
O=C(C[C@@H]1CC[C@H](NC(=O)NC2CCCCC2)[C@@H](CO)O1)NCc1ccccc1	.	.	.	-1.3
CCOC(=O)/C=C1\SCC(=O)N1CC(=O)Nc1ccc2c(c1)CCC2	-9.3	0.3	43.5*	0.9
CO[C@H]1CN(C)C(=O)c2ccc(NS(C)(=O)=O)cc2OC[C@H](C)N(C(=O)CC2CC2)C[C@H]1C	.	.	.	-0.1
Cc1cn(CCC(=O)Nc2ccc(N3CCOCC3)cc2)c2ccccc12	81.4*	5.0	16.4	?
NC(=O)c1ccsc1NC(=O)c1cc(=O)c2ccccc2o1	129.5*	2.7	22.2	?
COc1ccc(N=Nc2c(N)nn(C)c2N)cc1	54.6	0.2	8.9	44.5*
C[C@@H]1CN([C@H](C)CO)S(=O)(=O)c2ccc(-c3ccccc3F)cc2O[C@H]1CN(C)Cc1ccncc1	.	.	.	-11.9
COC(=O)N/N=C\c1ccccc1OC/C=C/c1ccccc1	98.0*	6.0	1.8	49.1*
COC(=O)C1CCN(C(=O)C2CCC(=O)N(CCc3cccc(F)c3)C2)CC1 (centres undefined)	18.8	1.5	3.1	52.6*
CCc1cc2c(=O)c(-c3nc(C)cs3)coc2cc1O	47.9	4.2	38.9*	47.8*
